This is a sample that favours compounds with a hit; in the whole collection about 21% have one here.
Shiga toxin inh = inhibitors of Shiga toxin in Vero cells. actives 9.2% (n = 290,000). Vero cells, Shiga toxin protein synthesis inhibition reporter. inhibition, % at 38.7 µM; in the data active means inhibition mostly above about 28%, no sharp cut-off; inactive means mostly below about 43%
Pf growth 96h = P. falciparum growth inhibition at 96 hour, primary screen for plastid delayed-death inhibitors. Potency, µM (series often up to 28.7 µM), actives largely listed as inhibitors. actives 6.9% (n = 320,000). P. falciparum luciferase reporter growth, 96 h; active means well fitted inhibition curve with a large enough effect; inconclusive means small, poorly fitted or top-dose-only effect, or another doubt; inactive means no such curve, though single readings can be large or run the other way
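96 h incubation, 37 C, 5% CO2, of luciferase-reporter P. falciparum-infected RBCs (2% hematocrit, 0.05% parasitemia final) with test compounds; endpoint luminescence.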
CHX counter = counter-screen for Shiga toxin inhibitors: cycloheximide protein synthesis inhibition. cell reporter, cycloheximide protein synthesis inhibition counterscreen. max response, %. actives 12% (n = 300,000); in the data active means max response mostly above about 13%, no sharp cut-off; inactive means mostly below about 14%; further: read at 38.3 µM for the half of the compounds with a filed dose
NS1 function inh = inhibitors of influenza NS1 protein function | Potency, µM (doses to about 46.1 µM) | actives 0.4% (n = 270,000); further: actives are rising curves; nearly all actives have a fitted effect of over 50% in size
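S. cerevisiae expressing influenza A NS1, grown in glucose, washed, then diluted 1:100 into pH 6.0 -URA galactose medium with 23 nl compound. Growth recovery read as OD600; NS1-free strain serves as control.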
SARS PLP yeast = SARS-CoV PLP inhibition in yeast; S. cerevisiae expressing SARS-CoV PLpro, growth rescue; Potency, µM (doses to about 32.9 µM), actives largely listed as activators; actives 0.19% (n = 330,000); AID 485353; further: nearly all actives have a fitted effect of over 55% in size
Pf growth 48h = P. falciparum growth inhibition at 48 hours (one generation). P. falciparum luciferase growth in erythrocytes, 48 h. Potency, µM (doses to about 28.7 µM), most hits filed as inhibitors. actives 5.9% (n = 310,000). AID 504832; active means well fitted inhibition curve with a large enough effect; inconclusive means small, poorly fitted or top-dose-only effect, or another doubt; inactive means no such curve, though single readings can be large or run the other way
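Luciferase-expressing parasites in RBCs, 2% Hct / 0.1% parasitemia final; RPMI 1640 + 0.5% Albumax; 37 C, 5% CO2, one generation; luminescence read-out, lower signal = inhibition.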
Hits are given with their value; . = inactive; ? = inconclusive; / = no result shown; [ ] = dose if it differs, or a comment. Unless noted, the call rests on the fitted dose curve.

SMILES	Shiga toxin inh	Pf growth 96h	CHX counter	NS1 function inh	SARS PLP yeast	Pf growth 48h
O=C(O)c1ccc(NC(=O)c2cn(-c3ccccc3)nc2-c2cccc(Cl)c2)cc1	.	12µM	.	.	.	.
O=C1N=C(N2CCC(Cc3ccccc3)CC2)S/C1=C/c1cn[nH]c1-c1ccccc1	.	?	.	.	.	?
Cn1ccnc1SCC(=O)N1CCc2ccccc21	79	.	31	.	.	.
COCC(=O)N/N=C/c1c(C)[nH]n(-c2ccccc2)c1=O	.	.	.	/	.	?
CCSc1nnc(-c2ccc(OC)cc2)o1	98	.	56	.	.	.
COc1ccc(S(=O)(=O)N(CCc2ccccc2)CC(=O)O)cc1	.	.	.	.	.	/
CN(Cc1ccc(C(F)(F)F)cc1)C(=O)C1CC(=O)N(Cc2ccco2)C1 (stereo not drawn)	/	/	/	/	.	/
O=C(c1cccc(S(=O)(=O)N2CCc3ccccc32)c1)N1CCOCC1	/	/	/	/	.	/
COc1ccc(CNC(=O)C(c2ccco2)N(C(=O)c2snc(C(N)=O)c2N)c2cccc(OC)c2)cc1 (stereo not drawn)	.	.	.	.	.	?
CCOC(=O)C(CC)n1nc(C)n2c(cc3occc32)c1=O (stereo not drawn)	.	/	.	.	.	.
O=C(O)c1ccccc1Oc1ccc(Oc2ccccc2)cc1	.	?	7.5	.	.	.
C=CCc1ccccc1OCCn1nnc2ccccc21	/	.	.	.	.	.
CCOC(=O)C1(Cc2cccc(F)c2)CCN(C(=O)c2cnccn2)CC1	.	?	.	.	.	.
CN1CCN(CC(=O)N(C)c2nc(-c3ccccc3)cs2)CC1	60.4	.	60.6	.	.	.
O/N=C/c1ccnc(SCc2ccc(Cl)cc2)n1	75	.	51	.	.	.
COc1ccc2cc(-c3nc4ccccc4n3C)c(=O)oc2c1	67	?	41	.	.	.
CC(C)CCNC(=O)C1CCCN(S(=O)(=O)c2ccc3c(c2)CC(C)N3C(=O)C2CC2)C1 (stereo not drawn)	.	.	.	.	.	.
COc1ccc(-c2nc(N=Nc3ccc(O)cc3)n[nH]2)cc1	.	?	35	.	.	.
COc1cccc(NC(=O)CCN2C(=O)c3ccccc3Sc3ncccc32)c1	.	2.94µM	.	.	.	.
COc1cc(OC)cc(-c2nc(-c3ccccc3OC)no2)c1	.	.	.	.	.	.
Cn1c(=O)c2ncn(CC(=O)Nc3cccc(-c4nc5ccccc5s4)c3)c2n(C)c1=O	118.0	.	53.5	.	.	.
N=C1/C(=C/c2ccc(OCc3ccccc3F)cc2)C(=O)N=C2SC(CC(=O)N3CCOCC3)=NN12	85	.	23	.	.	.
O=C(Nc1cccc2ccccc12)N1N=CCC1c1ccccc1 (stereo not drawn)	109.0	.	59.3	.	.	.
Cc1cc(NCc2ccc3c(c2)OCO3)n2nc(C)nc2n1	.	0.37µM	.	.	.	.
COC(=O)c1sccc1NC(=O)Nc1cccc([N+](=O)[O-])c1	.	?	.	.	.	.
SMILES	Shiga toxin inh	Pf growth 96h	CHX counter	NS1 function inh	SARS PLP yeast	Pf growth 48h
COc1ccc([N+](=O)[O-])cc1NC(=O)C1CCCO1 (stereo not drawn)	.	.	.	.	.	.
COc1cc(OC)cc(C(=O)Nc2ccccc2C(=O)NCc2cccnc2)c1	.	?	.	.	.	?
COc1cc(-n2nnnc2SCC(=O)N2CCN(c3ccc(F)cc3)CC2)c(OC)cc1Cl	.	/	.	.	.	14.7µM
COc1ccc(OC)c(C2=Nn3c(nnc3-c3cc(OC)c(OC)c(OC)c3)SC2)c1	.	.	.	.	.	6.6µM
CSc1ccccc1NC(=O)c1noc(C)c1[N+](=O)[O-]	.	.	.	.	.	.
O=C(CCn1c(=S)oc2ccccc21)Nc1ccccc1Br	.	.	.	.	.	?
O=C(CCCN1C(=O)/C(=C/c2ccco2)SC1=S)Nc1ccccc1C(=O)O	.	.	.	.	.	.
O=C1C(Nc2ccccc2)=C(NS(=O)(=O)c2ccccc2)C(=O)c2ccccc21	.	4.1µM	.	.	.	10µM
O=C1NC(Cc2c[nH]c3ccccc23)C(=O)N1Cc1ccccc1 (stereo not drawn)	.	.	.	.	.	.
COc1ccc(N2C(=O)CCC(C(=O)N3CCCCC3)C2c2ccc(F)cc2)cc1 (stereo not drawn)	.	/	.	.	.	.
COc1cc(Nc2cc(C)nc3ncnn23)cc(OC)c1	.	.	.	.	.	8.3µM
Cc1cccc(NC(=O)Nc2cccc(C)n2)n1	86	?	20	.	.	.
Cc1cc(C)c(C#N)c(Nc2ccc3c(c2)OCCO3)n1	.	?	.	.	.	/
Fc1ccc(-c2csc(-c3ccccn3)n2)cc1F	175.4	.	45.9	/	.	.
Cc1ccc(-c2nc(-c3ccncc3)no2)cc1C	133	.	52	.	.	.
COc1cccc(N=Cc2c(O)c3ccccc3oc2=O)c1	.	?	21	.	.	.
CCC(=O)N1CCN(c2ccccc2NC(=O)c2ccc(OC)c(Cl)c2)CC1	.	7.4µM	.	.	.	/
N#CC(C#N)=Cc1ccc(N2CCCC2)cc1	.	.	28	/	.	.
CCOC(=O)C1(Cc2ccccc2Cl)CCN(C(=O)c2cnccn2)CC1	94	9.3µM	50	.	.	.
N#CCCN(CCC#N)S(=O)(=O)c1ccc(C(=O)Nc2nc(-c3ccccc3)c(C(=O)c3ccccc3)s2)cc1	.	.	.	.	.	.
O=C(O)c1ccc(Nc2ccc([N+](=O)[O-])c3nonc23)cc1	.	?	.	.	.	.
COc1cc([N+](=O)[O-])cc(/C=N\NC(=O)C2COc3ccccc3O2)c1O (stereo not drawn)	.	.	.	.	.	?
O=C(C1CC(=O)N(C2CCCCC2)C1)N1CCc2ccccc21 (stereo not drawn)	.	.	.	/	.	.
CCN1C[C@@H]2[C@@H]3C(=O)N(Cc4ccccc4)C(=O)[C@@H]3[C@](Cc3ccccc3)(C(=O)OC)N2C1=NC	/	/	/	/	.	/
COc1cccc(-n2c(SCC(=O)NC3CCCC3)nnc2-c2ccco2)c1	.	.	.	.	.	2.1µM
CC(Sc1nnc(-c2cccnc2)o1)C(=O)NC1CCCC1 (stereo not drawn)	/	.	/	/	.	.
COc1ccc(OCC(O)CN2CCCCC2)cc1 (stereo not drawn)	.	.	.	.	.	/
COc1ccc(C)cc1S(=O)(=O)N(C)CC(=O)NC1CC1	.	?	.	.	.	/
O=C(CN1c2cccc3cccc(c23)S1(=O)=O)Nc1ccc(S(=O)(=O)N2CCOCC2)cc1	.	13µM	.	?	.	?
N=c1oc2ccccc2cc1C(=O)NC1CCCCCC1	123	.	56	.	.	?

Screening results deposited in PubChem BioAssay by National Center for Advancing Translational Sciences (NCATS).
